Source: PubChem BioAssay (Tox21)
Results filed as inconclusive are left out. More than one record can exist for a structure, and the calls need not agree. Activity calls are given as the source filed them. Unless noted, calls come from the whole dose curve; as a rule, active = well fitted curve in the direction sought with a large enough effect in the repeat runs; inconclusive = weak or mixed curves; inactive = no such curve, though single readings can be large; an effect the other way counts as inactive or inconclusive.

Key:
[1] = molecular target: Estrogen receptor (Homo sapiens) (UniProt P03372); test: qHTS assay to identify small molecule antagonists of the estrogen receptor alpha (ER-alpha) signaling pathway (AID 743069; active = well fitted curve in the direction sought with a large enough effect in the signal ratio in the repeat runs, not every such curve was filed as active; the % refers to the signal ratio)
Estrogen receptor (Homo sapiens), sequence (P03372 whole entry, looked up): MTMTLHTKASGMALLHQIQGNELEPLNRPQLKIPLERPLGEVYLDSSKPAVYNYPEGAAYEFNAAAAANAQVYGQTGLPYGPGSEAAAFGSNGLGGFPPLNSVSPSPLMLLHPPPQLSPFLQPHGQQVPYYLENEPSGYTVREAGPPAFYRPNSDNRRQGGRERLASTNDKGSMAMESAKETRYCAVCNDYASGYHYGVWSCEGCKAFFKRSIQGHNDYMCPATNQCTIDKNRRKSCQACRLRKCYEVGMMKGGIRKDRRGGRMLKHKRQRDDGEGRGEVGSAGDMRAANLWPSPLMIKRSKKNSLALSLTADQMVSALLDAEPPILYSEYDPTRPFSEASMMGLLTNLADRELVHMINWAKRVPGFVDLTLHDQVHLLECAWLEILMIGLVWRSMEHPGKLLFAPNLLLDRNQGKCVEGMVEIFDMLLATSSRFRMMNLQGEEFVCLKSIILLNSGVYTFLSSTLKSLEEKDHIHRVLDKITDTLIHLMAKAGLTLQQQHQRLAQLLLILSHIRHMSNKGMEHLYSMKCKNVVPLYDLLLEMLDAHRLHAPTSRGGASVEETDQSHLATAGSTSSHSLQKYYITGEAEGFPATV
Procedure, shortened: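 In this cell-based reporter format, GripTite HEK293 cells harbouring ER-alpha-UAS-bla were grown overnight with 2% charcoal-stripped FBS, dosed with DMSO-dissolved compounds, then challenged with 17beta-estradiol. After 18 hr at 37C, beta-lactamase activity was detected by FRET fluorescence.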

[2] = qHTS assay to identify small molecule antagonists of the estrogen receptor alpha (ER-alpha) signaling pathway - cell viability counter screen (AID 743074; calls by dose curve; note: nearly all actives have a fitted effect of over 45% in size)
[3] = molecular target: Estrogen receptor (Homo sapiens) (UniProt P03372); test: qHTS assay to identify small molecule agonists of the estrogen receptor alpha (ER-alpha) signaling pathway (AID 743075; calls by dose curve)
[4] = molecular target: Estrogen receptor (Homo sapiens) (UniProt P03372); test: qHTS assay to identify small molecule agonists of the estrogen receptor alpha (ER-alpha) signaling pathway using the BG1 cell line (AID 743079); note: nearly all actives have a fitted effect of over 20% in size; note: potency is the fitted concentration of half-maximal effect
[5] = qHTS assay to identify small molecule antagonists of the estrogen receptor alpha (ER-alpha) signaling pathway using the BG1 cell line (AID 743080; calls by dose curve;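 note: BG1 cells stimulated with 17beta-estradiol alongside compound; series mostly up to about 70 µM; nearly all actives have a fitted effect of over 25% in size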)
Procedure, shortened: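 BG1Luc4E2, endogenous ER-alpha, 4xERE-luc; 5 d charcoal-stripped FBS, phenol red free; 24 h plating; cpd + 17beta-estradiol 21.5 h, 37 C/5% CO2; CellTiter-Fluor viability 30 min, then ONE-Glo luciferase 30 min RT.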

[6] = qHTS assay to identify small molecule antagonists of the estrogen receptor alpha (ER-alpha) signaling pathway using the BG1 cell line - cell viability counter screen (AID 743081);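 note: compound given together with 17beta-estradiol as the ER stimulus; series mostly up to about 70 µM; nearly all actives have a fitted effect of over 45% in size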
Aromatase (Homo sapiens) = Aromatase (Homo sapiens) (UniProt P11511); test: qHTS assay to identify aromatase inhibitors (AID 743083); note: series mostly up to about 70 µM; nearly all actives have a fitted effect of over 55% in size
Aromatase (Homo sapiens), sequence (P11511 whole entry, looked up): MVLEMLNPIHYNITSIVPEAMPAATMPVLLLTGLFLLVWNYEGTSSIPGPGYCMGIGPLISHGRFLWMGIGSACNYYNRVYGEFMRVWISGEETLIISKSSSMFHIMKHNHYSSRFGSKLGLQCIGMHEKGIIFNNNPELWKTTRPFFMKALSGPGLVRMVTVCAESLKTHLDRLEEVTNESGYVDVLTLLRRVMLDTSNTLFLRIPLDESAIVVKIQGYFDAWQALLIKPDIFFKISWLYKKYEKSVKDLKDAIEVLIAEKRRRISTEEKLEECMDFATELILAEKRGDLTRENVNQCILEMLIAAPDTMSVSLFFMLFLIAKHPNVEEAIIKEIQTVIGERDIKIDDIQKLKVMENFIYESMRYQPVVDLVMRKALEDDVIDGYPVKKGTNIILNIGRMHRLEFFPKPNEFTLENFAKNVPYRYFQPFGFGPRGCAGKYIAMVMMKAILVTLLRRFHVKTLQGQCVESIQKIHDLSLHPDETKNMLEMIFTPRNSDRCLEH

[7] = qHTS assay to identify small molecule antagonists of the thyroid receptor (TR) signaling pathway (AID 743065); note: series mostly up to about 70 µM; nearly all actives have a fitted effect of over 55% in size
Procedure, shortened: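 GH3.TRE-Luc rat pituitary cells (two TREs driving luciferase) were dosed with compound, then stimulated with 1 nM T3 (final) for 23.5 h at 37 C. ONE-Glo luminescence was the read-out, with CellTiter-Fluor fluorescence as the cytotoxicity counter-screen.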

[8] = test system: thyroid hormone receptor (rat, GH3 cells); test: qHTS assay to identify small molecule agonists of the thyroid receptor (TR) signaling pathway (AID 743066; calls by dose curve)
% is set by controls: 0 for no effect and ±100 for the full control effect.

CC(C)=CCC/C(C)=C\C#N
inactive: outcome [1] | Potency [2] | Potency [3] | Potency [4] | Potency [5] | outcome [6] | Potency (Aromatase (Homo sapiens))

CC[N+](C)(CC)CC
inactive: Potency [7] | Potency [8] | Potency [2] | outcome [6] | Potency (Aromatase (Homo sapiens))

CC(C)OC(=O)C(C(=O)OC(C)C)=C1SC=CS1
inactive: Potency [7] | Potency [8] | Potency [2] | outcome [6] | Potency (Aromatase (Homo sapiens))

N#Cc1ccccc1C#N
inactive: Potency [8] | outcome [1] | Potency [2] | Potency [3] | Potency [4] | Potency [5] | outcome [6] | Potency (Aromatase (Homo sapiens))

CCCCCCC(=O)c1ccccc1
inactive: Potency [8] | Potency [2] | outcome [6] | Potency (Aromatase (Homo sapiens))

CN1C(CCl)Nc2cc(Cl)c(S(N)(=O)=O)cc2S1(=O)=O (stereo unspecified)
inactive: outcome [1] | Potency [2] | Potency [3] | Potency [4] | Potency [5] | outcome [6] | Potency (Aromatase (Homo sapiens))

C=CCON/C(CCC)=C1\C(=O)CC(C)(C)C(C(=O)OC)=C1O
inactive: Potency [8] | Potency [2] | outcome [6] | Potency (Aromatase (Homo sapiens))

CCCCC(CC)COC(=O)CC#N (stereo unspecified)
inactive: outcome [1] | Potency [3] | Potency [4] | Potency [5] | outcome [6] | Potency (Aromatase (Homo sapiens))

CCN1CCN(C(=O)N[C@@H](C(=O)N[C@@H]2C(=O)N3C(C(=O)O)=C(CSc4nnnn4C)CS[C@H]23)c2ccc(O)cc2)C(=O)C1=O
inactive: outcome [1] | Potency [2] | Potency [3] | Potency [4] | Potency [5] | outcome [6] | Potency (Aromatase (Homo sapiens))

CC/C=C\CCOC(=O)c1ccccc1
inactive: outcome [1] | Potency [2] | Potency [3] | Potency [4] | Potency [5] | outcome [6] | Potency (Aromatase (Homo sapiens))

CCCOc1ccc(C(=O)OCCN(CC)CC)cc1N
inactive: Potency [8] | Potency [2] | Potency (Aromatase (Homo sapiens))

CCCCCCCOC(C)=O
inactive: Potency [8] | outcome [1] | Potency [2] | Potency [3] | Potency [5] | outcome [6] | Potency (Aromatase (Homo sapiens))
active: Potency [4] 48.6 µM

CCCCCCC(O)CO (stereo unspecified)
inactive: Potency [7] | outcome [1] | Potency [2] | Potency [3] | Potency [4] | Potency [5] | outcome [6] | Potency (Aromatase (Homo sapiens))

CCCCCCCCS(=O)(=O)O
inactive: Potency [7] | Potency [8] | Potency [2] | outcome [6] | Potency (Aromatase (Homo sapiens))

CCNC(=O)C(C)OC(=O)Nc1ccccc1 (stereo unspecified)
inactive: Potency [8] | outcome [1] | Potency [2] | Potency [3] | Potency [4] | Potency [5] | outcome [6] | Potency (Aromatase (Homo sapiens))

Cc1ccc(O)c([N+](=O)[O-])c1
inactive: Potency [8] | outcome [1] | Potency [2] | Potency [3] | Potency [4] | Potency [5] | outcome [6] | Potency (Aromatase (Homo sapiens))

CC(C)(C)NCC(O)COc1cccc2c1CCC(=O)N2 (stereo unspecified)
inactive: Potency [2] | outcome [6] | Potency (Aromatase (Homo sapiens))

COc1cc(C(=O)NC2CCCNC2)cc(OC)c1OC (stereo unspecified)
inactive: Potency [7] | Potency [8] | Potency [2] | Potency (Aromatase (Homo sapiens))

CCN(CC)CC
inactive: Potency [8] | outcome [1] | Potency [2] | Potency [3] | Potency [4] | Potency [5] | outcome [6] | Potency (Aromatase (Homo sapiens))

CC(=O)OCC(=O)[C@@]1(O)CC[C@H]2[C@@H]3CCC4=CC(=O)C=C[C@]4(C)[C@H]3[C@@H](O)C[C@@]21C
inactive: Potency [2] | outcome [6] | Potency (Aromatase (Homo sapiens))
active: Potency [4] 11.9 µM

CCCCC(CC)CCC(CC(C)C)OS(=O)(=O)O (stereo unspecified)
inactive: outcome [1] | Potency [2] | Potency [3] | Potency [5] | outcome [6] | Potency (Aromatase (Homo sapiens))
8.41 µM (active) and inactive: Potency [4]

c1cc2ccc3ccc4ccc5cccc6c(c1)c2c3c4c56
inactive: activity, negative = inhibition [7] 1.62% [at 3.79 µM] | activation [8] 1% [at 3.63 µM] | activity, negative = cytotoxicity [2] 7.3% [at 3.02 µM] | activity change, negative = cytotoxicity [6] 17.4% [at 3.79 µM] | activity, negative = inhibition (Aromatase (Homo sapiens)) -7.29% [at 3.79 µM]

O=c1[nH]c(=O)c2cn[nH]c2[nH]1
inactive: Potency [2] | outcome [6] | Potency (Aromatase (Homo sapiens))

Clc1cc(Cl)c(Cl)c(Cl)c1Cl
inactive: Potency [8] | outcome [1] | Potency [2] | Potency [3] | Potency [4] | Potency [5] | outcome [6] | Potency (Aromatase (Homo sapiens))

CC(=O)SC[C@@H](C)C(=O)N1CCC[C@H]1C(=O)N[C@@H](Cc1ccccc1)C(=O)O
inactive: outcome [1] | Potency [2] | Potency [3] | Potency [4] | Potency [5] | outcome [6] | Potency (Aromatase (Homo sapiens))

CC1(C)S[C@@H]2[C@H](NC(=O)Cc3ccccc3)C(=O)N2[C@H]1C(=O)O (tested in a mixture with another compound)
inactive: outcome [1] | Potency [2] | Potency [3] | Potency [4] | Potency [5] | outcome [6] | Potency (Aromatase (Homo sapiens))

C=CC(=O)OCCOCCOCC
inactive: Potency [7] | Potency [8] | Potency [2] | outcome [6] | Potency (Aromatase (Homo sapiens))
